Reference: PubChem BioAssay (NCI)
About 83,000 compounds went through this panel and 20% of them were active in at least one assay; those are over-represented in the sample as a whole.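 Note: values are percent growth. 100 is the growth of untreated cells, values between 100 and 0 indicate rising inhibition; between -100 and 0 indicates cell death.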 Unmarked numbers belong to inactive results. Active and inactive are the calls of the source. Rule for the calls: active = growth percent below 10; inactive = the rest.

What was measured:
Experiment in all cases: NCI-60 one-dose screen, 48 h (100 = growth as untreated, 0 = no growth, -100 = all killed)
Settings in all cases: 10 µM unless noted
[1] = system: NCI-H23 lung
[2] = system: NCI-H226 lung
[3] = system: NCI-H322M lung
[4] = system: HOP-62 NSCLC
[5] = system: NCI-H460 lung
[6] = system: HOP-92 NSCLC
[7] = system: NCI-H522 lung
[8] = system: A549/ATCC NSCLC
[9] = system: 786-0 renal
[10] = system: COLO 205 colon
[11] = system: DU-145 prostate
[12] = system: K-562 leukemia
[13] = system: MALME-3M melanoma
[14] = system: MDA-MB-231 breast
[15] = system: RXF 393 renal
[16] = system: SF-268 CNS
[17] = system: SF-295 CNS
[18] = system: SF-539 CNS
[19] = system: UACC-257 melanoma
[20] = system: M14 melanoma

Row | SMILES | growth [1] | growth [2] | growth [3] | growth [4] | growth [5] | growth [6] | growth [7] | growth [8] | growth [9] | growth [10] | growth [11] | growth [12] | growth [13] | growth [14] | growth [15] | growth [16] | growth [17] | growth [18] | growth [19] | growth [20]
1 | CC(O)(c1ccccc1)C(c1ccccc1)C1CCCCN1 (stereo not given) | 107% | 102% | 88.5% | 99.3% | 103% | 90.3% | 95.1% | 88.1% | 103% | 103% | 103% | 95.6% | 97.5% | 93.9% | 106% | 99.6% | 99.8% | 96.5% | 96.2% | 92.3%
2 | O=C(c1ccccc1)c1ccc(C2CCCCC2)cc1 | 95% | 92.4% | 99.7% | 98.5% | 97% | 76.2% | 88.9% | 98% | 90.1% | 101% | 106% | 103% | 87.4% | 102% | 100% | 100% | 94.3% | 102% | 105% | 96.8%
3 | COC(=O)c1c(C)nc(C)c2c1C(=O)C(Br)=C(NCc1ccccc1)C2=O | 5.25% (active) | 71% | 31.4% | 87.1% | 11.7% | 86.9% | 22% | 18.2% | 51.6% | -11.8% (active) | 38% | 21% | -75.4% (active) | 14.8% | 52.4% | 33% | 30.1% | 7.13% (active) | -7.87% (active) | 14%
4 | S=c1sc2c(Cl)nc(-c3cccnc3)nc2n1-c1ccccc1 | 17.5% | 85.2% | 61% | 27.8% | 57.4% | 25.3% | -65.8% (active) | 79.9% | 35.4% | 80% | 27.4% | 0.869% (active) | 65.8% | -11.7% (active) | -42.1% (active) | 14.6% | 96.1% | 6.15% (active) | 50% | 33%
5 | Cc1cc(C(=O)Nc2ncc(Cc3cccc(C(F)(F)F)c3)s2)c2ccccc2n1 | 51.6% | 54.4% | 59.3% | 31.8% | 11.3% | 28% | 10.3% | 24.7% | 38% | 19.2% | 57.4% | 7.79% (active) | 26.8% | 56.4% | 31.1% | 37.2% | 15.1% | 21.9% | 43.3% | 3.81% (active)
6 | O=C(N/N=C/c1ccc(Cl)cc1)c1[nH]c2ccc(Cl)cc2c1-c1ccccc1 | 42.1% | 10.9% | 37.6% | 23.9% | 4.43% (active) | -7.26% (active) | -32% (active) | 42.9% | 22.1% | -72.4% (active) | -2.5% (active) | 39.3% | 62.3% | 9.64% (active) | 34.6% | 27.2% | -24.1% (active) | -0.139% (active) | 59.9% | 20.2%
7 | Nc1cnc(C(=O)NNc2nc3cc(F)ccc3n3cccc23)cn1 | 44% | 49.5% | 26.3% | 33% | 7.9% (active) | 64.2% | 16.7% | 38.8% | 37.7% | 9.48% (active) | 37.8% | 23.7% | 59.9% | 35.9% | 70.6% | 36% | 12.7% | 33.9% | 50.9% | 23.3%
8 | COc1ccc2c(c1)N(CCO)C1=C(C(=O)OC1)C2c1cccc(F)c1 (stereo not given) | 25.6% | 45% | 46.5% | 36.9% | 6.1% (active) | 57.4% | 6.05% (active) | 16.1% | 27.9% | -22.6% (active) | 10.1% | 9.63% (active) | 55.7% | 36% | 31.3% | 35.5% | -15.6% (active) | -17.3% (active) | 67.6% | -1.78% (active)
9 | CC(=O)n1nc(C(=O)OC(C)(C)c2ccccc2)c2ccccc21 | 94.2% | 85.7% | 87.9% | 97.3% | 100% | 94.1% | 85.5% | 91.8% | 96.8% | 107% | 111% | 97% | 105% | 85.4% | 92.2% | 99.2% | 93.1% | 97.7% | 89.5% | 96.4%
10 | COc1cc(-c2nc3sccn3c2-c2ccnc(NCCNS(=O)(=O)c3ccccc3)n2)ccc1F | 67.6% | 41.2% | 67.7% | 73.2% | 60.4% | 47.8% | 36.2% | 45.5% | 61.4% | 40.4% | 61.4% | 28.3% | 49.2% | 48.8% | 21.5% | 48.6% | 66.4% | 83.8% | 62.4% | 38.6%
11 | CCn1c(SCC(=O)N/N=C(\C)c2ccc(Cl)cc2)nc2c1c(=O)n(C)c(=O)n2C | 102% | 99.7% | 96.9% | 91.8% | 101% | 103% | 97.7% | 104% | 101% | 107% | 108% | 98% | 100% | 104% | 106% | 98% | 101% | 96.3% | 103% | 97.4%
12 | COc1cc(-c2nccc3[nH]c(-c4ccc5cc[nH]c5c4)nc23)cc(OC)c1OC | 26.1% | 19.3% | 45% | -19.6% (active) | 2.58% (active) | -8.58% (active) | -59.5% (active) | -28.5% (active) | -56% (active) | -71.5% (active) | 18.2% | -14.4% (active) | 21.7% | -20.3% (active) | 18% | 19.3% | -59.4% (active) | -19.5% (active) | 29.6% | 4.35% (active)
13 | Cc1ccc2c(n1)C(=O)C(Br)=C(C1CCCC1)C2=O | 92.4% | 94.3% | 100% | 84% | 110% | 98.4% | 83.6% | 94.4% | 101% | 52% | 105% | 34.3% | 110% | 85.2% | 89.3% | 96.5% | 103% | 99.7% | 99.3% | 101%
14 | CC(C)COc1nc2c(c(=O)n(C)c(=O)n2C)n1C | 98.5% | 94.5% | 105% | 99% | 105% | 93.7% | 101% | 106% | 104% | 109% | 111% | 98% | 121% | 108% | 126% | 98.5% | 112% | 91.8% | 67.2% | 108%
15 | COc1ccc(C(C)=O)cc1S(=O)(=O)Nc1c(N)nc(SC)[nH]c1=O | 91.3% | 104% | 96.9% | 110% | 103% | 115% | 98.6% | 99.7% | 102% | 101% | 107% | 93% | 96.4% | 111% | 107% | 96.1% | 98.1% | 108% | 103% | 94.8%
